# According to the supplement of paper PMC4466140:
# Assays:
# Assay in all cases: SPOT peptide array binding signal intensity (averaged, normalized) (arbitrary units (background-subtracted, floor 0; scale differs between SH3 domains)); higher = stronger binding of the SH3 domain to the peptide
# CaNbp2 = target: CaNbp2
# Summary of the method: (§1)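 Detection of bound protein relied on anti-GST antibody, an HRP anti-mouse secondary and luminol, with imaging and quantification in Genespotter. The bound protein was GST-fused SH3 domains from four yeast species, incubated at 10 μg/ml overnight at 4°C in TBS-based blocking buffer on cellulose membranes carrying synthetic 15-mer peptides with cysteines replaced by serines. Binding signal is normalized, background-subtracted spot intensity averaged over replicates, in arbitrary units that differ between domains.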
# CaRvs167 = target: CaRvs167
# Summary of the method: as §1
# CaRvs167-3 = target: CaRvs167-3
# Summary of the method: as §1
# CaSho1 = target: CaSho1
# Summary of the method: as §1
# CaSla1-D1-D2 = target: CaSla1-D1-D2
# Summary of the method: as §1
# CaSla1-D3 = target: CaSla1-D3
# Summary of the method: as §1
# ScAbp1 = target: ScAbp1
# Summary of the method: as §1
# ScBbc1 = target: ScBbc1
# Summary of the method: as §1
# ScBem1-D1 = target: ScBem1-D1
# Summary of the method: as §1
# ScBzz1-D1 = target: ScBzz1-D1
# Summary of the method: as §1
# ScBzz1-D2 = target: ScBzz1-D2
# Summary of the method: as §1
# ScCyk3 = target: ScCyk3
# Summary of the method: as §1
# ScFus1 = target: ScFus1
# Summary of the method: as §1
# ScHof1 = target: ScHof1
# Summary of the method: as §1
# ScHse1 = target: ScHse1
# Summary of the method: as §1
# ScLsb1 = target: ScLsb1
# Summary of the method: as §1
# ScLsb2 = target: ScLsb2
# Summary of the method: as §1
# ScLsb3 = target: ScLsb3
# Summary of the method: as §1
# ScLsb4 = target: ScLsb4
# Summary of the method: as §1
# ScMyo3 = target: ScMyo3
# Summary of the method: as §1
# ScMyo5 = target: ScMyo5
# Summary of the method: as §1
# ScNbp2 = target: ScNbp2
# Summary of the method: as §1
# ScPex13 = target: ScPex13
# Summary of the method: as §1
# ScRvs167 = target: ScRvs167
# Summary of the method: as §1
# ScSho1 = target: ScSho1
# Summary of the method: as §1
# ScSla1-D1-D2 = target: ScSla1-D1-D2
# Summary of the method: as §1
# ScSla1-D3 = target: ScSla1-D3
# Summary of the method: as §1
# SpAbp1-D1 = target: SpAbp1-D1
# Summary of the method: as §1
# SpBbc1 = target: SpBbc1
# Summary of the method: as §1
# SpBzz1-D1 = target: SpBzz1-D1
# Summary of the method: as §1
# SpBzz1-D2 = target: SpBzz1-D2
# Summary of the method: as §1
# SpCyk3 = target: SpCyk3
# Summary of the method: as §1
# SpHof1 = target: SpHof1
# Summary of the method: as §1
# SpHof1-2 = target: SpHof1-2
# Summary of the method: as §1
# SpHof1-3 = target: SpHof1-3
# Summary of the method: as §1
# SpHse1 = target: SpHse1
# Summary of the method: as §1
# SpLsb1 = target: SpLsb1
# Summary of the method: as §1
# SpLsb4 = target: SpLsb4
# Summary of the method: as §1
# SpMyo1 = target: SpMyo1
# Summary of the method: as §1
# SpNbp2 = target: SpNbp2
# Summary of the method: as §1
# SpPex13 = target: SpPex13
# Summary of the method: as §1
# SpRvs167 = target: SpRvs167
# Summary of the method: as §1
# SpSla1-D1-D2 = target: SpSla1-D1-D2
# Summary of the method: as §1
# SpSla1-D3 = target: SpSla1-D3
# Summary of the method: as §1
# AgAbp1 = target: AgAbp1
# Summary of the method: as §1
# AgBbc1 = target: AgBbc1
# Summary of the method: as §1
# AgBem1-D1 = target: AgBem1-D1
# Summary of the method: as §1
# AgBzz1-D1 = target: AgBzz1-D1
# Summary of the method: as §1
# AgBzz1-D2 = target: AgBzz1-D2
# Summary of the method: as §1
# AgCyk3 = target: AgCyk3
# Summary of the method: as §1
# AgFus1 = target: AgFus1
# Summary of the method: as §1
# AgHof1 = target: AgHof1
# Summary of the method: as §1
# AgHse1 = target: AgHse1
# Summary of the method: as §1
# AgLsb1 = target: AgLsb1
# Summary of the method: as §1
# AgLsb4 = target: AgLsb4
# Summary of the method: as §1
# AgMyo5 = target: AgMyo5
# Summary of the method: as §1
# AgNbp2 = target: AgNbp2
# Summary of the method: as §1
# AgRvs167 = target: AgRvs167
# Summary of the method: as §1
# AgSho1 = target: AgSho1
# Summary of the method: as §1
# AgSla1-D1-D2 = target: AgSla1-D1-D2
# Summary of the method: as §1
# AgSla1-D3 = target: AgSla1-D3
# Summary of the method: as §1
# CaAbp1-D1 = target: CaAbp1-D1
# Summary of the method: as §1
# CaAbp1-D2 = target: CaAbp1-D2
# Summary of the method: as §1
# CaBbc1 = target: CaBbc1
# Summary of the method: as §1
# CaBem1-D1 = target: CaBem1-D1
# Summary of the method: as §1
# CaBzz1-D1 = target: CaBzz1-D1
# Summary of the method: as §1
# CaBzz1-D2 = target: CaBzz1-D2
# Summary of the method: as §1
# CaCyk3 = target: CaCyk3
# Summary of the method: as §1
# CaFus1 = target: CaFus1
# Summary of the method: as §1
# CaHof1 = target: CaHof1
# Summary of the method: as §1
# CaHse1 = target: CaHse1
# Summary of the method: as §1
# CaLsb1 = target: CaLsb1
# Summary of the method: as §1
# CaLsb4 = target: CaLsb4
# Summary of the method: as §1
# CaMyo5 = target: CaMyo5
# Summary of the method: as §1
binder,measurement,setting,value
RRRIAYPFYPFKKLG,SPOT peptide array binding signal intensity,CaNbp2,565
same,SPOT peptide array binding signal intensity,CaRvs167,13.3
same,SPOT peptide array binding signal intensity,CaRvs167-3,62.5
same,SPOT peptide array binding signal intensity,CaSho1,486
same,SPOT peptide array binding signal intensity,CaSla1-D1-D2,≤ 0
same,SPOT peptide array binding signal intensity,CaSla1-D3,2.5
same,SPOT peptide array binding signal intensity,ScAbp1,103
same,SPOT peptide array binding signal intensity,ScBbc1,≤ 0
same,SPOT peptide array binding signal intensity,ScBem1-D1,16
same,SPOT peptide array binding signal intensity,ScBzz1-D1,6
same,SPOT peptide array binding signal intensity,ScBzz1-D2,14
same,SPOT peptide array binding signal intensity,ScCyk3,38.5
same,SPOT peptide array binding signal intensity,ScFus1,230
same,SPOT peptide array binding signal intensity,ScHof1,0.5
same,SPOT peptide array binding signal intensity,ScHse1,1700
same,SPOT peptide array binding signal intensity,ScLsb1,3.5
same,SPOT peptide array binding signal intensity,ScLsb2,4
same,SPOT peptide array binding signal intensity,ScLsb3,104
same,SPOT peptide array binding signal intensity,ScLsb4,11
same,SPOT peptide array binding signal intensity,ScMyo3,4
same,SPOT peptide array binding signal intensity,ScMyo5,≤ 0
same,SPOT peptide array binding signal intensity,ScNbp2,173
same,SPOT peptide array binding signal intensity,ScPex13,0.5
same,SPOT peptide array binding signal intensity,ScRvs167,13.3
same,SPOT peptide array binding signal intensity,ScSho1,606
same,SPOT peptide array binding signal intensity,ScSla1-D1-D2,≤ 0
same,SPOT peptide array binding signal intensity,ScSla1-D3,≤ 0
same,SPOT peptide array binding signal intensity,SpAbp1-D1,155
same,SPOT peptide array binding signal intensity,SpBbc1,1
same,SPOT peptide array binding signal intensity,SpBzz1-D1,37
same,SPOT peptide array binding signal intensity,SpBzz1-D2,≤ 0
same,SPOT peptide array binding signal intensity,SpCyk3,≤ 0
same,SPOT peptide array binding signal intensity,SpHof1,37.5
same,SPOT peptide array binding signal intensity,SpHof1-2,12.5
same,SPOT peptide array binding signal intensity,SpHof1-3,225
same,SPOT peptide array binding signal intensity,SpHse1,745
same,SPOT peptide array binding signal intensity,SpLsb1,1.5
same,SPOT peptide array binding signal intensity,SpLsb4,47
same,SPOT peptide array binding signal intensity,SpMyo1,2.5
same,SPOT peptide array binding signal intensity,SpNbp2,394
same,SPOT peptide array binding signal intensity,SpPex13,5.5
same,SPOT peptide array binding signal intensity,SpRvs167,7.33
same,SPOT peptide array binding signal intensity,SpSla1-D1-D2,≤ 0
same,SPOT peptide array binding signal intensity,SpSla1-D3,1.5
YSRKKLPVVLSKMTL,SPOT peptide array binding signal intensity,AgAbp1,68
same,SPOT peptide array binding signal intensity,AgBbc1,21.5
same,SPOT peptide array binding signal intensity,AgBem1-D1,45.5
same,SPOT peptide array binding signal intensity,AgBzz1-D1,82.5
same,SPOT peptide array binding signal intensity,AgBzz1-D2,43.5
same,SPOT peptide array binding signal intensity,AgCyk3,3
same,SPOT peptide array binding signal intensity,AgFus1,109
same,SPOT peptide array binding signal intensity,AgHof1,28.8
same,SPOT peptide array binding signal intensity,AgHse1,126
same,SPOT peptide array binding signal intensity,AgLsb1,223
same,SPOT peptide array binding signal intensity,AgLsb4,12
same,SPOT peptide array binding signal intensity,AgMyo5,3.25
same,SPOT peptide array binding signal intensity,AgNbp2,48.5
same,SPOT peptide array binding signal intensity,AgRvs167,3.5
same,SPOT peptide array binding signal intensity,AgSho1,190
same,SPOT peptide array binding signal intensity,AgSla1-D1-D2,57
same,SPOT peptide array binding signal intensity,AgSla1-D3,14.5
same,SPOT peptide array binding signal intensity,CaAbp1-D1,444
same,SPOT peptide array binding signal intensity,CaAbp1-D2,126
same,SPOT peptide array binding signal intensity,CaBbc1,15.8
same,SPOT peptide array binding signal intensity,CaBem1-D1,35.5
same,SPOT peptide array binding signal intensity,CaBzz1-D1,197
same,SPOT peptide array binding signal intensity,CaBzz1-D2,92.2
same,SPOT peptide array binding signal intensity,CaCyk3,8
same,SPOT peptide array binding signal intensity,CaFus1,166
same,SPOT peptide array binding signal intensity,CaHof1,2
same,SPOT peptide array binding signal intensity,CaHse1,17.2
same,SPOT peptide array binding signal intensity,CaLsb1,16
same,SPOT peptide array binding signal intensity,CaLsb4,25.5
same,SPOT peptide array binding signal intensity,CaMyo5,4.75
same,SPOT peptide array binding signal intensity,CaNbp2,143
same,SPOT peptide array binding signal intensity,CaRvs167,16.7
same,SPOT peptide array binding signal intensity,CaRvs167-3,11.5
same,SPOT peptide array binding signal intensity,CaSho1,131
same,SPOT peptide array binding signal intensity,CaSla1-D1-D2,264
same,SPOT peptide array binding signal intensity,CaSla1-D3,131
same,SPOT peptide array binding signal intensity,ScAbp1,108
same,SPOT peptide array binding signal intensity,ScBbc1,11
same,SPOT peptide array binding signal intensity,ScBem1-D1,31
same,SPOT peptide array binding signal intensity,ScBzz1-D1,67.5
same,SPOT peptide array binding signal intensity,ScBzz1-D2,75
same,SPOT peptide array binding signal intensity,ScCyk3,9
same,SPOT peptide array binding signal intensity,ScFus1,108
same,SPOT peptide array binding signal intensity,ScHof1,4.5
same,SPOT peptide array binding signal intensity,ScHse1,370
same,SPOT peptide array binding signal intensity,ScLsb1,191
same,SPOT peptide array binding signal intensity,ScLsb2,1100
same,SPOT peptide array binding signal intensity,ScLsb3,24.5
same,SPOT peptide array binding signal intensity,ScLsb4,12.5
same,SPOT peptide array binding signal intensity,ScMyo3,6
same,SPOT peptide array binding signal intensity,ScMyo5,6
same,SPOT peptide array binding signal intensity,ScNbp2,95
same,SPOT peptide array binding signal intensity,ScPex13,150
same,SPOT peptide array binding signal intensity,ScRvs167,8.33
same,SPOT peptide array binding signal intensity,ScSho1,2450
same,SPOT peptide array binding signal intensity,ScSla1-D1-D2,300
same,SPOT peptide array binding signal intensity,ScSla1-D3,53.2
same,SPOT peptide array binding signal intensity,SpAbp1-D1,243
same,SPOT peptide array binding signal intensity,SpBbc1,3
same,SPOT peptide array binding signal intensity,SpBzz1-D1,137
